# A selection: hits, their analogues and other compounds. The true share with any hit is near 7.7%.
# FMDV inh: blocks foot and mouth disease virus | hit rate 1.2% among 410,000 | Potency, µM (top dose mostly 57.9 µM), inactives show at the top dose activity change, negative = inhibition, most hits filed as inhibitors | FMDV antiviral cell-based qHTS | AID 1159524; calls by dose curve; tested in HEK293T cells; further: read-out not given here; potency means the concentration at half of the fitted maximal effect; nearly all actives have a fitted effect of over 45% in size
# FBPA Giardia inh: Giardia lamblia aldolase inhibition; A8B2U2; purified Giardia FBPA; Potency, µM (series often up to 59.6 µM), inactives show at the highest dose activity, negative = inhibition, most hits filed as inhibitors; hit rate 0.71% among 290,000; further: potency means the concentration at half of the fitted maximal effect; nearly all actives have a fitted effect of over 55% in size
# Target sequence (A8B2U2 whole entry, looked up): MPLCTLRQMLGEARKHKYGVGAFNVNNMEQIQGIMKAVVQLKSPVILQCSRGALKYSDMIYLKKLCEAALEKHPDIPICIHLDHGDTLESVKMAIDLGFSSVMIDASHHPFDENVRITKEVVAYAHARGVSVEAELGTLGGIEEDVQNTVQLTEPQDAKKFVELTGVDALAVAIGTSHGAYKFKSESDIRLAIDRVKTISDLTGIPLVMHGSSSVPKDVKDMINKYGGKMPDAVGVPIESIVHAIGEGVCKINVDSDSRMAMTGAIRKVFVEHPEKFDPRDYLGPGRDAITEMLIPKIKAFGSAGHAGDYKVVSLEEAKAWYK
#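 Giardia FBPA (40 nM reagent) was preincubated 10 min at RT with compound (up to 57.5 uM final), then substrate plus GAPDH/TPI/NAD/arsenate coupling system with diaphorase/resazurin was added; resorufin fluorescence (525/598 nm) was read after 20 min.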
# HCMV inh: inhibitors of human cytomegalovirus; HFF cells, HCMV-luciferase reporter, 72 h; active compounds read low; activity change, negative = inhibition, % at 57.5 µM; hit rate 4.5% among 410,000; in the data active means activity change below about -60%; inconclusive means no clear call, values can overlap the other calls; inactive means above about -39%
#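 Screen run at 2 compound doses on HFFs infected with reporter HCMV, MOI 1 PFU/cell. Luciferase activity from cell lysates at 72 h post infection gave inhibition relative to buffer-only and Salinomycin wells.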
# Tb PYK inh: blocks Trypanosoma brucei pyruvate kinase; TbPYK enzyme, Kinase-Glo Plus ATP luminescence, 45 min; Potency, µM (doses to about 76.8 µM), without a hit: at the highest dose activity, negative = inhibition, hits mostly inhibitors; Q57TT1; hit rate 0.12% among 410,000; further: potency means the concentration at half of the fitted maximal effect; nearly all actives have a fitted effect of over 50% in size
#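 TbPYK + substrate in 50 mM TEA pH 7.2, 100 mM KCl, 10 mM MgCl2, 0.05% BSA, 0.01% Tween-20; cpd pinned; ADP 130 uM final; 45 min RT; Kinase-Glo Plus 10 min; luminescence endpoint.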
# Sm TGR block: S. mansoni TGR enzyme inhibition; Q962Y6; purified TGR, DTNB reduction, TNB absorbance 405 nm; Potency, µM (highest dose often 114 µM), without a hit: at the top dose activity change, negative = inhibition, usual class: inhibitors; hit rate 3% among 360,000; further: potency means the concentration at half of the fitted maximal effect; nearly all actives have a fitted effect of over 60% in size
#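 TGR 20 nM + NADPH 100 uM (dispensed conc.), cpd preinc 15 min RT; start with NADPH (500 uM addition) then DTNB (15 mM addition). Kinetic TNB absorbance, 405 nm filter. Four-parameter Hill fit across titration.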
# RE007 growth inh: less growth of the S. pombe RE007 Vpr strain. Potency, µM (series often up to 92.2 µM), inactives show at the highest dose activity change, negative = less growth, actives largely listed as inhibitors. hit rate 0.21% among 360,000. S. pombe RE007 Vpr strain, BacTiter-Glo ATP luminescence, 24 h; active means well fitted falling curve with a large enough effect; inconclusive means small, poorly fitted or top-dose-only effect; inactive means no such curve, though single readings can be large or run the other way; further: potency means the concentration at half of the fitted maximal effect; nearly all actives have a fitted effect of over 50% in size
#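 Fission yeast strain RE007, carrying one chromosomally integrated HIV-1 vpr copy, was seeded at OD 0.01 in PMG+AL medium with 23 nL pinned compound. After 24 h at 30 °C and 99% humidity, viability was read by BacTiter-Glo luminescence.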
# Numbers without * were called inactive; ? = inconclusive; / = not tested or not shown; ! = not confirmed by another sample; [ ] = dose if it differs, or a comment. Unless noted, the call rests on the fitted dose curve; in most records, active means well fitted curve in the direction sought with a large enough effect; inconclusive means small, poorly fitted or top-dose-only effect, or another doubt; inactive means no such curve, though single readings can be large; an effect the other way counts as inactive or inconclusive. On the % scale 0 is the no-effect control and ±100 the full control effect.
SMILES,FMDV inh,FBPA Giardia inh,HCMV inh,Tb PYK inh,Sm TGR block,RE007 growth inh
CSCCC(NS(=O)(=O)c1ccc(Br)cc1)C(=O)OCC(=O)NC1CC1 (stereo unspecified),8%,4%,-65*,3%,-1%,1%
COc1ccc(CNC(=O)c2cnc(N3CCOCC3)c3ccccc23)cc1,-13%,/,-109*,-1%,0%,/
Nc1ccc(C(=O)N2CCCC2)cc1CS(=O)(=O)c1ccc(Cl)cc1,-13%,7%,-24,3%,1%,-8%
CN(C)S(=O)(=O)c1cccc(NC(=O)CNc2cccc(S(=O)(=O)N3CCCCC3)c2)c1,-6%,/,-81*,2%,/,15%
COc1ccc(CNC(=O)C[C@H]2C[C@H](C(=O)N(C(C)C)C(C)C)[C@@]3(C)c4[nH]c5ccc(Cl)cc5c4CCN3C2=O)cc1OC,?,/,-15,1%,/,9%
Cc1ccc(/C=C2\SC(=S)N(CCC(=O)NNC(=O)c3ccccc3O)C2=O)cc1,-2%,24%,?,-1%,-1%,6%
O=C(Nc1nc2c(F)cc(F)cc2s1)c1ccc(S(=O)(=O)N2CCc3ccccc32)cc1,-27%,/,-99*,3%,-2%,/
CCc1ccc(C(=O)c2cn(CC(=O)Nc3ccc(C)c(C)c3)c3ccccc3c2=O)cc1,-1%,/,-4,3%,-14%,/
Cc1cccc(NC(=O)Nc2ccc(C#N)cc2)n1,30%,-9%,-84*,4%,-1%,-3%
CCCN(CCC)CCCNC(=S)Nc1ccc2nc(N3CCCC3)cc(C)c2c1,-13%,?,-81*,-2%,45µM*,0%
COc1ccc(CN2CCCC(c3nc(C)ncc3-c3ccc(F)cc3)C2)c(OC)c1OC (stereo unspecified),-10%,/,/,/,/,/
O=C1NC(=S)N/C1=C\C=C\c1ccccc1,40%,-8%,31,-2%,-8%,6%
CCNCc1ccccc1OCc1ccccc1,-23%,1%,17,2%,3%,-12%
COC(=O)C1=C(C)N(Cc2ccco2)C(=O)/C1=C\c1ccc([N+](=O)[O-])cc1,22µM*,?,-16,?,7.9µM*,5%
COc1ccc(C2CC(=O)N(Cc3ccc(F)cc3)c3ccccc3S2)cc1OC (stereo unspecified),40µM*,/,18,2%,3%,/
CCC1CCCCN1S(=O)(=O)c1ccc(NC(=O)c2nc(SC)ncc2Cl)cc1 (stereo unspecified),-15%,/,?,1%,17%,/
CC(C)Oc1cccc(NC(=O)C2CCN(S(=O)(=O)Cc3ccccc3)CC2)c1,?,/,-5,-5%,-10%,/
COC(=O)NC(c1ccco1)[C@]1(C(C)=O)CCCC1=O (stereo partly specified),/,2%[12.9 µM],/,/,/,/
CCOC(=O)c1ccccc1NC(=O)N1CCc2c(sc(C)c2CC)C1c1ccccc1 (stereo unspecified),-18%,/,-7,1%,7%,/
CCCCOc1ccc(C(C)NC(=O)CN2C(=O)CSc3ccc(S(=O)(=O)N4CCOCC4)cc32)cc1 (stereo unspecified),-8%,/,-12,-2%,-7%,/
COc1cccc(C(=O)N2CCCC(c3nc(-c4cccs4)no3)C2)c1 (stereo unspecified),-2%,5%,-103*,-8%,5%,-1%
COc1ccc(-n2ncc(C(=O)N3CCN(c4ccccn4)CC3)c2C2CCN(C(=O)OC(C)(C)C)CC2)cc1,-9%,/,?,-8%[15.4 µM],11%,/
COc1cccc2c1cc1c(=O)n(CC(=O)N3CCN(c4cccc(C)c4)C(C)C3)nc(C)n12 (stereo unspecified),-10%,/,20,3%,4%,/
O=C(Nc1ccncc1)Nc1ccc(Cl)cc1,7%,19%,-72*,-18%,0%,-14%
Oc1ccc(Nc2nccc3[nH]c(-c4cccc(F)c4)cc23)cc1,/,/,-9,/,/,/
SMILES,FMDV inh,FBPA Giardia inh,HCMV inh,Tb PYK inh,Sm TGR block,RE007 growth inh
CC(=O)C1=C(O)C=C2Oc3c(C(C)=O)c(O)c(C)c(O)c3[C@]2(C)C1=O,/,16%,/,/,/,/
Cc1ccc(C)c(C(=O)CN2C(=O)c3ccccc3C2=O)c1,17%,2%,-14,-3%,5%,4%
CCOC(=O)CNc1nnc(SCC(=O)OCC)[nH]c1=O,-14%,6%,18,-20%,56µM*,-5%
O=C([C@@H]1[C@@H](CO)[C@@H]2Cn3c(cccc3=O)[C@H]1N2Cc1cccc(Cl)c1)N1CCOCC1,/,/,-7,/,/,/
CCCCn1c(=NC(=O)c2c(-c3c(F)cccc3Cl)noc2C)c(C(=O)OCC)cc2c(=O)n3ccccc3nc21,3%,/,23,-1%,1%,/
N#Cc1c(N)nc(SCc2ccncc2)c(C#N)c1-c1cccs1,16µM*,-2%,?,-1%,-15%,-1%
Cc1ccccc1NC(=O)c1c(C)oc2ccc(O)c(CN(C)Cc3ccccc3)c12,-28%,/,-17,2%,-7%,/
O=C(COc1ccc(S(=O)(=O)NC2CCCCC2)cc1)N1CCN(c2cccc(Cl)c2)CC1,?,-2%,-91*,4%,1%,-1%
C=CCN(CC=C)c1nc2ccccc2nc1C(C#N)C(=O)OC(C)C (stereo unspecified),1%,-21%,-16,-5%,28µM*,-25%
Cc1ccc2nc(N(CCCN(C)C)C(=O)c3ccc(S(=O)(=O)N4CCc5ccccc5C4)cc3)sc2c1,?,-24%,-103*,-12%,2%,21%
Cc1ccc(N(CC(O)Cn2c3ccccc3c3ccccc32)S(=O)(=O)c2ccc(F)cc2)cc1 (stereo unspecified),?,/,-92*,3%,-9%,/
CCC(=O)Oc1ccc(C/C(=N\O)c2ccc(O)cc2O)o1,?,1%,-8,-12%,7.9µM*,13%
CCCCCCCCN1C(=O)N(Cc2ccc(OC)cc2)S(=O)(=O)c2ccc(F)cc21,/,/,-12,/,/,/
CC(C)c1ccc(NC(=O)Nc2nc(C(N)c3ccccc3Cl)cs2)cc1 (stereo unspecified),?,/,-70*,-5%,/,-4%
Cc1ccc(-n2ncc3c(N4CCC5(CC4)OCCO5)ncnc32)c(C)c1,40µM*,1%,54,1%,-3%,0%
NC(=S)Nc1cccc(-c2n[nH]c(=S)o2)c1,-8%,?,?,-7%,6%,32%
Cc1nnsc1C(=O)NC1CCCc2c1cnn2-c1ccc(C(C)(C)C)cc1 (stereo unspecified),?,-3%,-76*,5%,2%,-1%
Cn1c(CCN2CCCCC2)nc2cc(NC(=O)COc3ccccc3)ccc21,-8%,-23%,-73*,-8%,-26%,5%

# Assay outcomes from PubChem BioAssay.
